Assay results as given in the supplement of paper PMC10849652.
About 7,900 targets were measured; listed, in parts, are those with a hit and a random draw of the rest. About 0.6% of all pairs of compound and target were hits. Unmarked numbers belong to inactive results.

Tests used:
Experiment in all cases: log2 fold change, soluble protein after heating vs DMSO (PISA); higher = thermal stabilisation; K562 cells, 10 uM, 30 min; active = over 0.2 and 3.5 SD of the protein, either way, in both replicates (recomputed)
[1] = compound: C#Cc1cccc(Nc2ncnc3cc(OCCOC)c(OCCOC)cc23)c1 [erlotinib]
Outline: (§1)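 K562 cells (2×10^6 cells/mL) were treated with 10 μM compound for 30 min, and aliquots were heated for 3 min over 48°C-58°C. Pooled aliquots were extracted in PBS with 0.5% NP-40 at 4°C, and the supernatant after 21,000xg for 90 min was measured by TMTpro 16plex LC-MS/MS with channel sums equalised. Reported thermal stability, relative to control samples and from duplicates, is a log2 fold change.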

[2] = compound: C/C(=N\NC(=O)C1=CC(=CC=C1)S(=O)(=O)N2CCOCC2)/C3=C(C=CC(=C3)Cl)O
Outline: as §1

[3] = compound: C1=CC(=C(C=C1Cl)C2=NC3=NC=CN=C3C(=N2)NC4=CC=NC=C4)F
Outline: as §1

[4] = compound: C1=CC(=CC=C1C2=NC3=C(N2)C=C(C=C3)C(=O)N)OC4=CC=C(C=C4)Cl
Outline: as §1

[5] = compound: C1=CC2=C(C=CC(=C2)/C=C\3/C(=O)NC(=NCC4=CC=CS4)S3)N=C1
Outline: as §1

[6] = compound: C1=CC2=NC=CN=C2C=C1/C=C/3\C(=O)NC(=O)S3
Outline: as §1

[7] = compound: C1=CC=C(C=C1)C2=NC(=C(N2)C3=CC=NC=C3)C4=CC(=C(C=C4)Cl)O
Outline: as §1

[8] = compound: C1=CC=C2C(=C1)C3=NNC4=CC=CC(=C43)C2=O
Outline: as §1

[9] = compound: C1CCN(C1)C(=O)NC2=CC=CC(=C2)NC3=NC=C(C(=N3)NCCC4=CN=CN4)Br
Outline: as §1

[10] = compound: C1CN(CCC1(CC2=CC=C(C=C2)Cl)N)C3=NC=NC4=C3C=CN4
Outline: as §1

UniProt Q7L3B6, sequence (Q7L3B6 whole entry, looked up): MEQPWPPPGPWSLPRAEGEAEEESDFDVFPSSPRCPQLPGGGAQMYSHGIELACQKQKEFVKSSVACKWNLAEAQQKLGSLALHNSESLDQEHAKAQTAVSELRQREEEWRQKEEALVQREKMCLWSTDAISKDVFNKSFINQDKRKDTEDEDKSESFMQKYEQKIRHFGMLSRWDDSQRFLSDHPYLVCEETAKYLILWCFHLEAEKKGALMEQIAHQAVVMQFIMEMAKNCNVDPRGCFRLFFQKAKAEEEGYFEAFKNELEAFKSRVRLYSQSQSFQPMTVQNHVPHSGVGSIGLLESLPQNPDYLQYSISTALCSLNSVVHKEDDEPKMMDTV
UniProt Q13901, sequence (Q13901 whole entry, looked up): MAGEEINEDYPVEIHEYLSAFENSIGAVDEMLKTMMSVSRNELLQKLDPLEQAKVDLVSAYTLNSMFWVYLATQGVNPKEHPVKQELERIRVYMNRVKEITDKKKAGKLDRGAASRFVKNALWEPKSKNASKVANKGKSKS
UniProt P23786, sequence (P23786 whole entry, looked up): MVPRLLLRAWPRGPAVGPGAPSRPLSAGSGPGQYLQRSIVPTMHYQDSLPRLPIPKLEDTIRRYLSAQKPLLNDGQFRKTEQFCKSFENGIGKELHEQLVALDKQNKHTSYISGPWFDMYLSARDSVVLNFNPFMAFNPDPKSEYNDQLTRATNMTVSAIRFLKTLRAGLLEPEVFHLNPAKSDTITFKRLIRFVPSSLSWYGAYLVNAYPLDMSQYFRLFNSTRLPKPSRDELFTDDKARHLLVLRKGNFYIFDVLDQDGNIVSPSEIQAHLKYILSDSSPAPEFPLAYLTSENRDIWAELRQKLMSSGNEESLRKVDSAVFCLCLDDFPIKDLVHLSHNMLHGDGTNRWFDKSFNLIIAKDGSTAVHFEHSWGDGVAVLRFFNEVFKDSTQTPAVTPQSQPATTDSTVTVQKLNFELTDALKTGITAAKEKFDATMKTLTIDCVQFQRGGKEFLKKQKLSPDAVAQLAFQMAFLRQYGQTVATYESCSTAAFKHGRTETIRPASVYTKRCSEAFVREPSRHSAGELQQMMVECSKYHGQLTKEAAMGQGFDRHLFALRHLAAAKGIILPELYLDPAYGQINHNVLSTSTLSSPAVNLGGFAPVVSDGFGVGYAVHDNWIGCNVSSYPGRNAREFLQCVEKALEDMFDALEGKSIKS
UniProt P19784, sequence (P19784 whole entry, looked up): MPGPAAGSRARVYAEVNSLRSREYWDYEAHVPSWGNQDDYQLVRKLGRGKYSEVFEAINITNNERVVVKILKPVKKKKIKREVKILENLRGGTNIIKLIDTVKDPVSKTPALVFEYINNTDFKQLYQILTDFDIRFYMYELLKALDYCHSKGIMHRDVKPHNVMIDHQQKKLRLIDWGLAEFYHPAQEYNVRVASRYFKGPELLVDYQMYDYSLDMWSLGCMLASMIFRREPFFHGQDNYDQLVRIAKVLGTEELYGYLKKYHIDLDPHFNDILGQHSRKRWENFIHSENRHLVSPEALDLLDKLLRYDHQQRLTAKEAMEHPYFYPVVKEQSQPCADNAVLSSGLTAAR
UniProt O75794, sequence (O75794 whole entry, looked up): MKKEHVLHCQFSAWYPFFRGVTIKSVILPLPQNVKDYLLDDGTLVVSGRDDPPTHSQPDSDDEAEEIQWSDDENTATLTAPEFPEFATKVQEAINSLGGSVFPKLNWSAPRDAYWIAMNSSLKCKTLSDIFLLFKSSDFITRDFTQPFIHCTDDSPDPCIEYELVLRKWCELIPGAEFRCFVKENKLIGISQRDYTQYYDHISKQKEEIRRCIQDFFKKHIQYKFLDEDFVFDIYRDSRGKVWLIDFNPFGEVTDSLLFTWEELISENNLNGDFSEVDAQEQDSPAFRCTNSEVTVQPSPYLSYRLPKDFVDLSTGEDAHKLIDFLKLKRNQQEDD
UniProt O95319, sequence (O95319 whole entry, looked up): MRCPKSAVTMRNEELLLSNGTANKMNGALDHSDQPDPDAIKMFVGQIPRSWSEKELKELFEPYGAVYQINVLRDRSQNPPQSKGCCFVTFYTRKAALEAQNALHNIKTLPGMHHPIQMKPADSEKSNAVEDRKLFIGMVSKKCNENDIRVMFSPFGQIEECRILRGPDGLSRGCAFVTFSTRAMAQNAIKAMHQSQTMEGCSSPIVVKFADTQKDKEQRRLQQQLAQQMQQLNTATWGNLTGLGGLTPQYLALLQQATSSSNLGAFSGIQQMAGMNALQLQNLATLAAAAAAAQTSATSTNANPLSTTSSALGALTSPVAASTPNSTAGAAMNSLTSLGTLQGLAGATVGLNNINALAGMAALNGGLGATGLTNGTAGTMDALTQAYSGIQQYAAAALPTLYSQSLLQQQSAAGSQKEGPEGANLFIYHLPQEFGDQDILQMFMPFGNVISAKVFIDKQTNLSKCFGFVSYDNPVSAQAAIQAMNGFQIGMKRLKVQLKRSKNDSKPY
UniProt O76031, sequence (O76031 whole entry, looked up): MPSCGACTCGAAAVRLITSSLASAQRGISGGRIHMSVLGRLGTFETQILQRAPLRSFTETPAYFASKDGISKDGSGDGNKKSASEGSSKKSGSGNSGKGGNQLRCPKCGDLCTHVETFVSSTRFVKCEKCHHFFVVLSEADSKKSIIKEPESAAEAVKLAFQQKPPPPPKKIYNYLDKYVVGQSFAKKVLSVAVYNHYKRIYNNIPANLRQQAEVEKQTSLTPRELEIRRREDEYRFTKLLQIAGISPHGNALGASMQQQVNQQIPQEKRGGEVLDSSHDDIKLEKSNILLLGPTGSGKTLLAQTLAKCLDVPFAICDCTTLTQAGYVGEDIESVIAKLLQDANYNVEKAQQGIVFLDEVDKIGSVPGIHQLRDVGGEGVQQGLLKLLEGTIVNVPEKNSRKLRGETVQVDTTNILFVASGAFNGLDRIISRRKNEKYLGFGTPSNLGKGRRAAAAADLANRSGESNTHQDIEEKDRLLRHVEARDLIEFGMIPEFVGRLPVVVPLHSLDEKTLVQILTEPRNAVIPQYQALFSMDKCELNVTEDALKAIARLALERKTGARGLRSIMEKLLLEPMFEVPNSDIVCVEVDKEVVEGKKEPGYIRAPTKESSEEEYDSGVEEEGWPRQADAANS
UniProt Q5T5Y3, sequence (Q5T5Y3 whole entry, looked up): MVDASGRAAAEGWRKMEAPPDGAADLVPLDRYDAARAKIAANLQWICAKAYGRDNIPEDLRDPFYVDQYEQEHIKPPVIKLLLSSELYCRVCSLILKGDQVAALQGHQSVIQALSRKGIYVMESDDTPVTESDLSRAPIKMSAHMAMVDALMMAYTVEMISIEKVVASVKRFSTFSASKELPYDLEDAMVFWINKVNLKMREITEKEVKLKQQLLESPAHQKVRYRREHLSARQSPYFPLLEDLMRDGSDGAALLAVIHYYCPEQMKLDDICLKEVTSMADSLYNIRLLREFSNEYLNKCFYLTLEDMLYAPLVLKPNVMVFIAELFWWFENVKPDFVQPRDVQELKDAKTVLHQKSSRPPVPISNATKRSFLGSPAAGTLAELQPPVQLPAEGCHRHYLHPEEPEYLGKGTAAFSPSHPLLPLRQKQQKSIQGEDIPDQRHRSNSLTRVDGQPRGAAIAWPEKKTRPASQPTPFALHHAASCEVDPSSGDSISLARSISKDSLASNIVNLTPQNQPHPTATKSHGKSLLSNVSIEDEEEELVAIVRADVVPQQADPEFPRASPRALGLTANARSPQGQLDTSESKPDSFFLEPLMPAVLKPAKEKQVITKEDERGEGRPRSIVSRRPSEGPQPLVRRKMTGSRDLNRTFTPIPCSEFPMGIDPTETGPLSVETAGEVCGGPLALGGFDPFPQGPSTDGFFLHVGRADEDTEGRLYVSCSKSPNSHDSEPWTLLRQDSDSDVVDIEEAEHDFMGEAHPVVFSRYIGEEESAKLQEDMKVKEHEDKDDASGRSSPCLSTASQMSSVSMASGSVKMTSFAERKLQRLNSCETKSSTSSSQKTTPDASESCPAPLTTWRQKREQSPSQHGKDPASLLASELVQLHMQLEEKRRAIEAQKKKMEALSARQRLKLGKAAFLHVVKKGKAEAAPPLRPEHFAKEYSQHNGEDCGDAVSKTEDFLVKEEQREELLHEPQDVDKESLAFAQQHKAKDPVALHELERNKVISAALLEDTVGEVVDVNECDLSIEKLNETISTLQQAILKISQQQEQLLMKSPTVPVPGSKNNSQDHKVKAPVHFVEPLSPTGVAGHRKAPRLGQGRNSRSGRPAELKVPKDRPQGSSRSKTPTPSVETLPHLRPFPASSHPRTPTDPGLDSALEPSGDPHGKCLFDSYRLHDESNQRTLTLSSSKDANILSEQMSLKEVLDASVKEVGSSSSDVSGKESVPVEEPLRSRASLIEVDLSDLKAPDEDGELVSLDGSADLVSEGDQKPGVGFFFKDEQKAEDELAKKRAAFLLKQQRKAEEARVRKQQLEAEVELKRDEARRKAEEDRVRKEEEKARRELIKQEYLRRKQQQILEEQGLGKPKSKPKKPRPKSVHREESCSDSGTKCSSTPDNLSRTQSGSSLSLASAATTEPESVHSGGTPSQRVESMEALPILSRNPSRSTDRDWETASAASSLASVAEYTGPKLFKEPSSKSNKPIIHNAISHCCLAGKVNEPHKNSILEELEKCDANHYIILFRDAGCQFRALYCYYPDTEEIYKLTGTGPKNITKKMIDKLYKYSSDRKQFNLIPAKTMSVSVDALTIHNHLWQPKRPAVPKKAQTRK
UniProt Q6P5X5, sequence (Q6P5X5 whole entry, looked up): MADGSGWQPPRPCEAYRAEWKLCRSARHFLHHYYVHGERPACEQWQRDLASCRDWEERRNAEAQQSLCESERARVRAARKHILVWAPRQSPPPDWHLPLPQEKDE
UniProt P05937, sequence (P05937 whole entry, looked up): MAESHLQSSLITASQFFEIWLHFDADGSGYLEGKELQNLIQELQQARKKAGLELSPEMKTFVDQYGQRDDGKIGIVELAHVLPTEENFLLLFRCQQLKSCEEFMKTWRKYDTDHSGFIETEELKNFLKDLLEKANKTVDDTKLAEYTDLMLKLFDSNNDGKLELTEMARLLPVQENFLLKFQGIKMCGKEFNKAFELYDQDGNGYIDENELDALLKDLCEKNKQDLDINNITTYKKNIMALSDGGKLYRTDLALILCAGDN

Target	log2 fold change [1]	log2 fold change [2]	log2 fold change [3]	log2 fold change [4]	log2 fold change [5]	log2 fold change [6]	log2 fold change [7]	log2 fold change [8]	log2 fold change [9]	log2 fold change [10]
CHCHD4 isoform 2 (UniProt Q8N4Q1)	-0.071	0.102	-0.045	-0.036	-0.067	0.012	-0.022	0.053	-0.678	0.177
CAMKK2 (UniProt Q96RR4)	-0.091	-0.047	-0.026	-0.232	-0.059	-0.081	-0.122	-0.037	-0.19	0.23
CDC123 (UniProt O75794)	-0.039	0.038	0.011	0.036	-0.021	0.032	0.048	-0.001	-0.001	0.023
CDK12 (UniProt Q9NYV4)	-0.049	0.001	-0.44	0.076	-0.06	-0.053	-0.066	-0.23	-0.077	-0.187
CDK11B (UniProt P21127)	0.044	0.006	-0.139	0.063	0.035	-0.033	-0.042	-0.049	-0.033	-0.058
CCDC9 (UniProt Q9Y3X0)	0.017	-0.116	-0.036	0.047	-0.045	0.034	0.027	-0.02	0.062	0.034
CAMSAP1 isoform 3 (UniProt Q5T5Y3)	-0.084	0.023	-0.014	-0.013	0.058	0.007	0.035	-0.078	-0.016	0.006
COPS8 (UniProt Q99627)	0.033	0.032	-0.005	-0.002	0.081	0.008	0.012	-0.042	-0.04	0.015
CDC42BPB (UniProt Q9Y5S2)	-0.005	0.221	-0.071	0.069	-0.047	0.027	-0.024	0.04	0.017	-0.221
CMTR1 (UniProt Q8N1G2)	-0.005	0.105	0.031	0.013	0.048	0.012	0.012	0.036	0.01	0.018
CALB1 (UniProt P05937)	-0.011	-0.001	0.067	0.032	-0.033	0.055	-0.01	0.027	0.019	-0.026
CNOT7 (UniProt Q9UIV1)	0.025	-0.002	-0.059	0.018	0.194	-0.044	0.128	0.048	-0.003	0.016
CLASP2 isoform 3 (UniProt O75122)	0.014	0.136	0.066	0.032	0.081	-0.013	-0.01	0.006	-0.063	0.041
CLPX (UniProt O76031)	-0.062	0.056	0.01	0.004	-0.009	0.036	-0.008	-0.034	-0.03	-0.003
CCNB1 (UniProt P14635)	0.012	0.013	0.03	0.044	0.013	0.006	-0.016	0.002	-0.011	-0.018
CNOT2 (UniProt Q9NZN8)	0.043	0.059	0.009	-0.024	0.016	0.045	-0.031	-0.042	-0.019	-0.034
CHMP4B (UniProt Q9H444)	0.018	-0.006	0.024	0.013	-0.014	0.057	0.043	-0.001	0.083	0.035
CETN3 (UniProt O15182)	-0.098	0.009	-0.065	-0.022	0.027	0.077	-0.12	-0.055	0.041	-0.125
CA8 (UniProt P35219)	-0.045	0.051	0.092	-0.017	0.054	0.019	0.118	-0.02	-0.054	0.011
CRKL (UniProt P46109)	-0.012	-0.002	0.014	-0.02	0.047	0.006	-0.069	-0.017	0.017	0.026
C1D (UniProt Q13901)	0.022	-0.078	-0.01	-0.011	-0.246	0.068	-0.071	-0.044	-0.019	-0.1
CELF2 isoform 3 (UniProt O95319)	-0.042	-0.044	0	0.045	0.004	0.047	0.021	0.064	-0.022	0.086
CSNK2A2 (UniProt P19784)	-0.053	-0.08	0.046	-0.006	0.22 (active)	0.591 (active)	-0.038	0.185	0.034	-0.047
CDC37L1 (UniProt Q7L3B6)	-0.069	0.008	-0.007	-0.035	0.054	0.068	0	-0.012	0.203	0.357
CDC42EP1 (UniProt Q00587)	0.09	0.063	0.006	0.115	0.136	-0.011	-0.005	-0.086	-0.133	-0.001
C22orf39 (UniProt Q6P5X5)	-0.256	-0.02	-0.018	0.02	-0.014	0.051	-0.023	-0.004	0.037	0.02
CIZ1 (UniProt Q9ULV3)	0.002	0.024	0.032	0.069	0.009	0.083	-0.092	-0.085	0.034	-0.016
CPT2 (UniProt P23786)	-0.096	-0.087	0.068	0.636	0.07	0.076	0.163	0.066	0.004	0.23
CHMP4C (UniProt Q96CF2)	0.036	0.06	0.476 (active)	-0.025	0.054	0.134	-0.064	-0.043	0.058	0.034
CCND3 (UniProt P30281)	-0.028	-0.025	-0.081	0.036	0.143	0.289	0.047	-0.001	0.09	-0.043
